Screening results as filed in PubChem.
HTT-AS promoter = Primary qHTS for Identification of Small Molecule Activators of Huntingtin-Antisense Promoter Activity | HEK293 HTT-AS promoter firefly luciferase reporter, 24 h; response scale: percent change from vehicle, -100% = no light | 48,000 tested, 0.24% active | Potency, µM (series often up to 57.5 µM), for the others: at the top dose activity change, positive = activation, most hits filed as activators; also: potency is read from the fitted curve at half-maximal effect; nearly all actives have a fitted effect of over 55% in size
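HEK293 Fluc reporter, 2,500 cells/well, 24 h pre-culture; cpds up to 57.5 uM final, 24 h 37 degrees C; Dual-Glo, 10 min RT; normalized vehicle = 0%, zero RLU = -100%.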
GALK inhibitor = qHTS Assay for Inhibitors of Human Galactokinase (GALK): NCGC Sytravon Library Screen; P51570; recombinant GALK, Kinase-Glo ATP luminescence, 1 h; Potency, µM (series often up to 57.5 µM), for inactives: top-dose activity, negative = inhibition, usual class: inhibitors; 44,000 tested, under 10 active; AID 1347072, 2019;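 also: plate controls were full GALK reaction for no effect and reaction lacking GALK for full effect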
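Luminescent ATP-depletion readout (Kinase-Glo Plus, 10 min) after 1 h RT reaction of 5 nM GALK, 35 uM ATP, 100 uM galactose, pH 8.0 HEPES buffer. Decreased kinase activity scored as inhibition.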
TSG101-PTAP inh = qHTS Validation Assay for Inhibitors of HIV-1 Budding by Blocking the Interaction of PTAP/TSG101: Sytravon Library Screen | Fluorescence polarization, FITC-PTAP peptide/Tsg101, 20 min | Potency, µM (series often up to 115 µM), most hits filed as inhibitors | 44,000 tested, under 10 active | Tumor susceptibility gene 101 protein (Homo sapiens), Q99816; also: potency is read from the fitted curve at half-maximal effect; 0% is about no effect
Target sequence (Q99816 whole entry, looked up): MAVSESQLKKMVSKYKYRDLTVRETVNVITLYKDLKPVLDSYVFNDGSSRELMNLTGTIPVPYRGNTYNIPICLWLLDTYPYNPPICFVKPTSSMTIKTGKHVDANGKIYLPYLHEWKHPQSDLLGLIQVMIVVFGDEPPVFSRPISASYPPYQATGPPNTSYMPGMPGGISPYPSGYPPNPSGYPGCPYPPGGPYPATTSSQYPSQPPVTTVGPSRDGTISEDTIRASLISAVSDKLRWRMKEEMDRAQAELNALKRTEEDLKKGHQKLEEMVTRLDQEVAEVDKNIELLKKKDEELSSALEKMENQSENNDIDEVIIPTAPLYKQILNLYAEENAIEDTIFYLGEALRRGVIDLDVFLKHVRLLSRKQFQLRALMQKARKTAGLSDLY
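Compounds pinned into 10 uM Tsg101 binding domain, then 50 nM FITC-PTAP peptide added in pH 7.5 HEPES buffer; FP read after 20 min, room temperature. Total S+P intensity flags fluorescent compounds; active cut-off <25 µM, efficacy <60%.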
GPR32 ag = qHTS for Agonists of Human Resolvin D1 Receptor DRV1. CHO-K1 GPR32 beta-arrestin PathHunter luminescence, 90 min; zero percent set by DMSO-only wells. 48,000 tested, 2.5% active. Probable G-protein coupled receptor 32 (Homo sapiens), O75388. activation, % at 76.9 µM;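 active = activation of at least 60% and not above a set upper limit, about 1 call in 100 departs from these limits; inconclusive = activation of 40% to 60%, or above that upper limit; inactive = activation under 40%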; also: 0% is about no effect
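Readings come from a cell-based beta-arrestin complementation format: CHO-K1 GPR32 stable cells (2,500/well) treated 90 min with compounds, then beta-Gal substrate added for 1 h before chemiluminescence imaging.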
B2AR arrestin ag = qHTS assay of beta-arrestin-biased ligands of beta2-adrenergic receptor: NCGC Sytravon Library Screen; HTLA Tango cells, beta-arrestin recruitment, luciferase luminescence, 18 h; Potency, µM (series often up to 46.1 µM), hits mostly activators; 44,000 tested, under 10 active;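 also: potency is read from the fitted curve at half-maximal effect; 0% = DMSO and full agonism = EC100 isoproterenol or metaproterenol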
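Tango cells expressing recombinant beta2-AR and beta-arrestin were treated with compounds (up to 46 microM titration) in DMEM with 1% FBS for 18 hr at 37 degrees C. Beta-arrestin recruitment drove tTA-dependent luciferase, read by luminescence; curves were fitted and classed.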
HTT promoter inh = Primary qHTS for Identification of Small Molecule Inhibitors of Huntingtin Promoter Activity. HEK293 HTT promoter firefly luciferase reporter, 24 h. Potency, µM (highest dose often 57.5 µM), without a hit: top-dose activity change, negative = inhibition, most hits filed as inhibitors. AID 1508623, 2021. 48,000 tested, 0.93% active; also: potency is read from the fitted curve at half-maximal effect; nearly all actives have a fitted effect of over 50% in size
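HEK293 cells carrying firefly luciferase reporters were seeded at 2,500 per well in Opti-MEM and cultured for 24 h. They were then treated with compounds at up to 57.5 uM final for 24 h at 37 degrees C before Dual-Glo luminescence readout.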
* marks the source's active call; other numbers are inactive results; ! = a repeat was not active. In the library only some 3.6% were active in any assay of this set; here they are far more common. Unless noted, calls follow the shape of the dose curve; as a rule, active = well fitted curve in the direction sought with a large enough effect; inconclusive = small, poorly fitted or top-dose-only effect, or another doubt; inactive = no such curve, though single readings can be large; an effect the other way counts as inactive or inconclusive.

For CCCCCCCC/C=C\CCCCCCCC(=O)NCc1ccc(O)c(OC)c1 the results were HTT-AS promoter -9%, GPR32 ag 75*! and HTT promoter inh -2%.
`O=C(CN1C(=O)COc2ccc(S(=O)(=O)NC3CCCC3)cc21)Nc1ccc(Cl)cc1` gave HTT-AS promoter 8%, GALK inhibitor -1%, TSG101-PTAP inh inactive, GPR32 ag 104*, B2AR arrestin ag inactive and HTT promoter inh 0%.
`COC(=O)[C@H]1[C@H]2C[C@@H]3c4[nH]c5cc(OC)ccc5c4CCN3C[C@H]2C[C@@H](OC(=O)/C=C/c2ccc(O)c(OC)c2)[C@@H]1OC` gave HTT-AS promoter -40%, GPR32 ag -4 and HTT promoter inh -30%.
COc1ccc(-c2nc(CSCC(=O)N3CCN(c4cc(Cl)ccc4C)CC3)c(C)o2)cc1 was read as HTT-AS promoter -55%, GALK inhibitor -16%, TSG101-PTAP inh inactive, GPR32 ag -14, B2AR arrestin ag inactive and HTT promoter inh 13µM*.
`Cc1ccc(CNc2c(C)c(C)nc3nncn23)cc1` gave HTT-AS promoter -52%, GALK inhibitor 1%, TSG101-PTAP inh inactive, GPR32 ag inconclusive, B2AR arrestin ag inactive and HTT promoter inh inconclusive.
`CCS(=O)(=O)N1CCc2cc(C(=O)Nc3cc(C)cc(C)c3)ccc21` gave HTT-AS promoter 13%, GALK inhibitor 0%, TSG101-PTAP inh inactive, GPR32 ag -6, B2AR arrestin ag inactive and HTT promoter inh -1%.
For Cc1ccc(-n2c(-c3ccco3)nc3c(cnn3-c3ccc(C)cc3)c2=O)cc1 the results were HTT-AS promoter -26%, GALK inhibitor -1%, TSG101-PTAP inh inactive, GPR32 ag 0, B2AR arrestin ag inactive and HTT promoter inh -19%.
`COc1ccc(Cl)cc1Nc1sc(C(=O)c2ccccc2)c(N)c1C(=O)Nc1ccccc1` gave HTT-AS promoter -29%, GALK inhibitor 2%, TSG101-PTAP inh inactive, GPR32 ag -97, B2AR arrestin ag inactive and HTT promoter inh 28µM*.
O=C1c2[nH]nc(-c3ccc(Br)cc3)c2C(c2cccc(O)c2)N1c1ccc(Cl)cc1 (stereo not given) was read as HTT-AS promoter -69%, GALK inhibitor 8%, TSG101-PTAP inh inactive, GPR32 ag 96*, B2AR arrestin ag inactive and HTT promoter inh inconclusive.
`Cc1ccccc1N1CC(c2nc3ccccc3n2Cc2ccc(Br)cc2)CC1=O` (stereo not given) gave HTT-AS promoter -53%, GALK inhibitor 3%, TSG101-PTAP inh inactive, GPR32 ag 92*, B2AR arrestin ag inactive and HTT promoter inh inconclusive.
`Nc1cccc(-c2csc(NC(=O)CCCCCCC(=O)NO)n2)c1` gave HTT promoter inh 200%.
Screening COc1ccc(Cn2c(=O)[nH]c3cc(C(=O)N4CCN(c5cccc(Cl)c5)CC4)ccc3c2=O)cc1 returned HTT-AS promoter -12%, GALK inhibitor -4%, TSG101-PTAP inh inactive, GPR32 ag 14, B2AR arrestin ag inactive and HTT promoter inh -11%.
Screening FC(F)(F)c1ccc(C=Cc2nc(COc3ccc(CCCCn4ccnn4)cc3)co2)cc1 returned HTT-AS promoter -35% and HTT promoter inh inconclusive.
For Cc1cc(C)c2c(=O)cc(CSc3nnc(-c4ccccc4)n3C)[nH]c2c1 the results were HTT-AS promoter -23%, GALK inhibitor 1%, TSG101-PTAP inh inactive, GPR32 ag 61*, B2AR arrestin ag inactive and HTT promoter inh -20%.
For CCOCc1cc(CN2CCN(c3cccc(C(F)(F)F)c3)CC2)c(O)c2ncccc12 the results were HTT-AS promoter -36%, GALK inhibitor 1%, TSG101-PTAP inh inactive, GPR32 ag 22, B2AR arrestin ag inconclusive and HTT promoter inh inconclusive.
Screening Cc1cc(C)c(NS(=O)(=O)c2ccc3c(c2)NC(=O)CCS3)c(C)c1 returned HTT-AS promoter -23%, GALK inhibitor 1%, TSG101-PTAP inh inactive, GPR32 ag 83*, B2AR arrestin ag inactive and HTT promoter inh -26%.
`Cc1cc(NC(=O)CCNS(=O)(=O)c2ccc3c(c2)oc(=O)n3C)ccc1Br` gave HTT-AS promoter -18%, GALK inhibitor -13%, TSG101-PTAP inh inactive, GPR32 ag 12, B2AR arrestin ag inactive and HTT promoter inh -15%.
Screening C[C@@H](Oc1ccc2[nH]nc(C=Cc3cnn(CCO)c3)c2c1)c1c(Cl)cncc1Cl returned HTT-AS promoter -38% and HTT promoter inh inconclusive.
For COc1cc(OC)cc(C(=O)Nc2cccc(-c3cn4cccnc4n3)c2)c1 the results were HTT-AS promoter 2%, GALK inhibitor 3%, TSG101-PTAP inh inactive, GPR32 ag inconclusive, B2AR arrestin ag inactive and HTT promoter inh -6%.
`Nc1c(C(=O)Nc2ccccc2F)sc2nc3c(cc12)CCCCCC3` gave HTT-AS promoter 30%, GALK inhibitor -13%, TSG101-PTAP inh inactive, GPR32 ag 72*, B2AR arrestin ag inactive and HTT promoter inh 8%.
For Cc1nc2scc(C)n2c(=O)c1S(=O)(=O)Nc1ccc(N2CCN(S(C)(=O)=O)CC2)cc1 the results were GALK inhibitor 0%, TSG101-PTAP inh inactive, GPR32 ag 80* and B2AR arrestin ag inactive.
COc1ccc(Nc2ncnc3c2nc2n3CCCCC2)cc1 was read as HTT-AS promoter inconclusive, GALK inhibitor -3%, TSG101-PTAP inh inactive, GPR32 ag 77*, B2AR arrestin ag inactive and HTT promoter inh 17%.
For CCC(CN)=C(c1ccccc1)c1ccccc1 the results were HTT-AS promoter -10%, GPR32 ag 7 and HTT promoter inh -14%.
C#CC(C)(CC)NC(=O)Cn1nnc(-c2ccc(OCc3ccccc3F)cc2)n1 (stereo not given) was read as HTT-AS promoter -13%, GALK inhibitor -3%, TSG101-PTAP inh inactive, GPR32 ag 91*, B2AR arrestin ag inactive and HTT promoter inh -4%.
Screening N#Cc1c(O)c2c(-c3ccc(-c4ccccc4O)cc3)csc2[nH]c1=O returned HTT-AS promoter 2% and HTT promoter inh 13%.
